These results are taken from PubChem BioAssay (NCI).

Each structure is given as a SMILES string. Compounds without any hit were thinned out: in the full panel of roughly 83,000, 20% have a hit.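 Cell lines were cultured in 96-well plates, exposed to a single compound concentration, and assessed for percent growth 48 hours later.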 Unmarked numbers belong to inactive results. Active and inactive are the calls of the source. The calls were made as follows: active = growth percent below 10; inactive = the rest.

Among the test systems are SR leukemia; RPMI-8226 leukemia; OVCAR-8 ovarian; OVCAR-5 ovarian; OVCAR-4 ovarian; SK-OV-3 ovarian; IGROV1 ovarian; OVCAR-3 ovarian; HS 578T breast; NCI/ADR-RES ovarian.
Common to all, as to assay: NCI-60 one-dose screen, 48 h (100 = growth as untreated, 0 = no growth, -100 = all killed)
Common to all, as to settings: 10 µM unless noted

In the case of `Cc1oc(-c2ccc(Cl)cc2)nc1C1=NN(C(=O)c2ccncc2)C(c2ccccc2)C1` (stereo not given), the growth with SR leukemia is 101%; in the test with RPMI-8226 leukemia, 80.3%; in the test on OVCAR-8 ovarian it was 95.4%; in the test on OVCAR-5 ovarian it was 105%; with OVCAR-4 ovarian, 85.4%; in the test on SK-OV-3 ovarian, 91.9%. Besides, the growth with IGROV1 ovarian is 71.3%; in the test on OVCAR-3 ovarian it was 92.4%; in the test with HS 578T breast, 87.4%; in the test on NCI/ADR-RES ovarian, 94%.
`O=C(Oc1ccc2c(c1)sc1nc(-c3ccccc3)[nH]c(=O)c12)C(F)(F)F`: the growth with SR leukemia is 18.9%; in the test on RPMI-8226 leukemia it was 24.1%; in the test on OVCAR-8 ovarian it was 40.8%; in the test with OVCAR-5 ovarian it was 73.4%; in the test with OVCAR-4 ovarian it was 51.4%; in the test with SK-OV-3 ovarian, 50.2%. In addition, the growth was 32.9% in the test with IGROV1 ovarian, 9.6% (active) in the test with OVCAR-3 ovarian, 18.8% in the test on HS 578T breast and 7.5% (active) with NCI/ADR-RES ovarian.
On to `CC1=Nc2cnc(Nc3ccc(N4CCCCC4)cc3)nc2Nc2ccccc21`, for which the growth with SR leukemia is 34%; with RPMI-8226 leukemia, 34.3%; in the test on OVCAR-8 ovarian it was 77.2%; in the test with OVCAR-5 ovarian, 82.7%; in the test on OVCAR-4 ovarian it was 52.2%; in the test on SK-OV-3 ovarian, 104%. In addition, the growth in the test on IGROV1 ovarian is 63.3%; with OVCAR-3 ovarian, 94.9%; with HS 578T breast, 84.5%; with NCI/ADR-RES ovarian, 62.6%.
Consider `COc1ccc(C/C(C)=C(\c2ccc(Cl)cc2)c2ccc(OCCCN(C)C)cc2)cc1`, for which the growth with SR leukemia is -31.7% (active); in the test with RPMI-8226 leukemia, -2.97% (active); with OVCAR-8 ovarian it was 86.2%; with OVCAR-5 ovarian, 70.8%; with OVCAR-4 ovarian it was 92.9%; in the test with SK-OV-3 ovarian, 99.1%. The growth in the test with IGROV1 ovarian is 62.8%; in the test on OVCAR-3 ovarian, 79.4%; in the test on HS 578T breast, 75.6%; in the test with NCI/ADR-RES ovarian it was 88.7%.
As for `Nc1cc(-c2ccc(Cl)cc2)nn1-c1nnc(/C=C/c2ccco2)c(=O)[nH]1`, the growth is 38.1% in the test with SR leukemia; 43.3% with RPMI-8226 leukemia; 24.8% in the test on OVCAR-8 ovarian; 60.9% in the test on OVCAR-5 ovarian; 29.1% in the test with OVCAR-4 ovarian; 60.7% with SK-OV-3 ovarian. Besides, the growth in the test with IGROV1 ovarian was 35%; with OVCAR-3 ovarian it was 37.9%; in the test on HS 578T breast, 74.1%; in the test with NCI/ADR-RES ovarian, 5.73% (active).
In the case of `COc1ccc(NC(=O)c2ccc(Nc3ncnc4c3cnn4-c3cccc(F)c3)cc2)cc1`, the growth with SR leukemia was 95.2%; with RPMI-8226 leukemia, 96.6%; in the test with OVCAR-8 ovarian, 99.2%; in the test with OVCAR-5 ovarian it was 100%; in the test on OVCAR-4 ovarian, 103%; in the test with SK-OV-3 ovarian, 111%. The growth in the test on IGROV1 ovarian is 109%; with OVCAR-3 ovarian, 110%; with HS 578T breast, 97.4%; in the test on NCI/ADR-RES ovarian, 103%.
As for `COc1ccccc1/C=C/C(=O)Nc1ccc(F)cc1`, the growth with SR leukemia was 95%; in the test on RPMI-8226 leukemia it was 85.4%; with OVCAR-8 ovarian, 100%; in the test with OVCAR-5 ovarian, 108%; with OVCAR-4 ovarian, 86.8%; in the test on SK-OV-3 ovarian it was 81.5%. In addition, the growth with IGROV1 ovarian was 83.2%; with OVCAR-3 ovarian, 104%; with HS 578T breast, 104%; in the test on NCI/ADR-RES ovarian it was 101%.
On to `CC[C@@H](C(=O)[C@@H](C)[C@@H](O)[C@H](C)[C@@H]1O[C@@H]([C@@H](CC)C(=O)ONC(=O)c2ccccc2O)CC[C@@H]1C)C1O[C@]2(C=CC(=O)[C@]3(CC[C@@](C)([C@H]4CC[C@](O)(CC)[C@H](C)O4)O3)O2)[C@H](C)C[C@@H]1C` (stereo not given in full), for which the growth in the test with SR leukemia was 1.64% (active); with RPMI-8226 leukemia, 24.6%; in the test on OVCAR-8 ovarian, 54.9%; with OVCAR-5 ovarian it was 47%; in the test on OVCAR-4 ovarian it was 53.3%; in the test with SK-OV-3 ovarian, 120%. Also, the growth in the test on IGROV1 ovarian is 58.8%; in the test with OVCAR-3 ovarian, 5.93% (active); in the test with HS 578T breast, 43.9%; in the test with NCI/ADR-RES ovarian, 48.7%.
With `CC1=C2CC/C(C)=C/CC[C@]3(C)O[C@H]3CC/C(C)=C/[C@H]2OC1`, the growth in the test on SR leukemia was 87.6%; with RPMI-8226 leukemia it was 93.6%; in the test on OVCAR-8 ovarian it was 95.8%; in the test with OVCAR-5 ovarian, 81.3%; in the test with OVCAR-4 ovarian it was 95.2%; with SK-OV-3 ovarian, 95.7%. Moreover, the growth is 103% with IGROV1 ovarian, 110% in the test with OVCAR-3 ovarian, 108% in the test with HS 578T breast and 87.7% in the test on NCI/ADR-RES ovarian.
For the compound `O=C(OCc1ccc2c(Cl)cc(Cl)c(O)c2n1)N1CCN(C(=O)c2cc3ccccc3[nH]2)CC1`, the growth in the test with SR leukemia was 25.3%; in the test on RPMI-8226 leukemia, 40.6%; in the test with OVCAR-8 ovarian, 23.8%; in the test with OVCAR-5 ovarian, 41.3%; in the test on OVCAR-4 ovarian, 19.6%; with SK-OV-3 ovarian, 31.2%. Besides, the growth in the test with IGROV1 ovarian is 18.5%; in the test on OVCAR-3 ovarian it was 30.6%; in the test with HS 578T breast it was 43.5%; in the test with NCI/ADR-RES ovarian, 7.03% (active).
With `O=C(O)CCCCCCCCCCN1C(=O)/C(=C2/C(=O)N(CC(=O)O)c3ccc(Br)cc32)SC1=S`, the growth with SR leukemia is 57.6%; in the test on RPMI-8226 leukemia, 79.3%; in the test with OVCAR-8 ovarian it was 65.9%; in the test on OVCAR-5 ovarian, 106%; in the test on OVCAR-4 ovarian, 95%; in the test on SK-OV-3 ovarian, 96.6%. In addition, the growth was 74.3% with IGROV1 ovarian, 87.9% with OVCAR-3 ovarian, 85% in the test on HS 578T breast and 96.7% with NCI/ADR-RES ovarian.
`C=C(C)[C@@H]1CC[C@]2(C)[C@H](C=CC3=C4C[C@@](C)(CO)CC[C@]4(C)CC[C@]32C)[C@@]1(C)CCCN`: the growth is -31.4% (active) in the test with SR leukemia; -33.3% (active) with RPMI-8226 leukemia; -38.7% (active) in the test on OVCAR-8 ovarian; 19.1% with OVCAR-5 ovarian; -55.4% (active) in the test on OVCAR-4 ovarian; 8.02% (active) with SK-OV-3 ovarian. Further, the growth is 6.46% (active) in the test with IGROV1 ovarian, -58.8% (active) in the test with OVCAR-3 ovarian, -51.2% (active) in the test on HS 578T breast and -40.7% (active) with NCI/ADR-RES ovarian.
In the case of `O=C(Nc1cc(Cl)cc(Cl)c1)Oc1c(Cl)c(Cl)c(Cl)c(Cl)c1Cl`, the growth is 64.5% in the test on SR leukemia; 37% with RPMI-8226 leukemia; 78.1% with OVCAR-8 ovarian; 87.3% in the test on OVCAR-5 ovarian; 82.4% in the test with OVCAR-4 ovarian; 77.2% with SK-OV-3 ovarian. In addition, the growth is 79.2% in the test with IGROV1 ovarian, 54.9% in the test on OVCAR-3 ovarian, 63.5% in the test with HS 578T breast and 77.5% with NCI/ADR-RES ovarian.
